Legend:
Experiment in all cases: DAPPL (digital affinity profiling via proximity ligation, sequencing); 10 mM Tris-HCl pH 7.5, 50 mM NaCl, 1 mM DTT, 4% glycerol, room temperature, 30 min; GST-TFs on glutathione beads, 16-mer random dsDNA library, 0.1% formaldehyde crosslink after washing; high values mean tight binding
FLI1 = biological target: T1, FLI1 (Homo sapiens, UniProt Q01543 1-452); conditions: protein: recombinant; tags: N-terminal GST; dsDNA, one strand shown
T1 sequence: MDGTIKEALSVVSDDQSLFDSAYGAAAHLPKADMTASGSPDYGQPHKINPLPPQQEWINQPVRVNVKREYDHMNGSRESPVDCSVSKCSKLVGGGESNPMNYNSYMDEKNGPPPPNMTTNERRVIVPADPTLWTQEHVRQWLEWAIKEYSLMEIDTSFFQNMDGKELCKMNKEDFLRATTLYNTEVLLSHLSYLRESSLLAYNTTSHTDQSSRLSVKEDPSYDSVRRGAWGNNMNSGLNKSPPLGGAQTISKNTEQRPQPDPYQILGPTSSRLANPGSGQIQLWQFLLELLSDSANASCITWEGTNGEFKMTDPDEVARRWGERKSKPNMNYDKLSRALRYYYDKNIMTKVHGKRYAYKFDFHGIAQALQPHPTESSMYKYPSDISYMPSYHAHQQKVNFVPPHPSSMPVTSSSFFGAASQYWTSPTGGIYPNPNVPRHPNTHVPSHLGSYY
Method in brief: (§1)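 Each value of binding signal is a hexamer's read frequency for a factor divided by the same hexamer's frequency in the tag-only sample. Barcoded, bead-captured GST fusions of human transcription factors made in yeast were pooled with that sample and incubated with 200 nmole of a random double-stranded 16-mer DNA library in Tris/NaCl/DTT/glycerol buffer at room temperature for 30 min. Washing, 0.1% formaldehyde crosslinking, proximity ligation, PCR and Illumina NextSeq500 sequencing followed.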

ELK1 = biological target: T2, ELK1 (Homo sapiens, UniProt P19419 1-428); conditions: protein: recombinant; tags: N-terminal GST; dsDNA, one strand shown
T2 sequence: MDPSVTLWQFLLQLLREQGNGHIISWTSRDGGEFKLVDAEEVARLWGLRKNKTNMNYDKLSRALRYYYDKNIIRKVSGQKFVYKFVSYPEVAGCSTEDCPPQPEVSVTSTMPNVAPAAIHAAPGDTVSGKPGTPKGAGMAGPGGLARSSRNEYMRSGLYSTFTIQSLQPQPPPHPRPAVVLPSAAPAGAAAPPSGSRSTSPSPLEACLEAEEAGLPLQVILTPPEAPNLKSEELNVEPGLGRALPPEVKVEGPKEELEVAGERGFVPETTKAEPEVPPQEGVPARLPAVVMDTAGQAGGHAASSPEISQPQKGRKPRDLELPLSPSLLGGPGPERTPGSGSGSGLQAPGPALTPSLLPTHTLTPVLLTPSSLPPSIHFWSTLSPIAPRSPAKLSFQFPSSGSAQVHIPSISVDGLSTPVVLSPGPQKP
Method in brief: as §1

GABPA = biological target: T3, GABPA (Homo sapiens, UniProt Q06546 1-454); conditions: protein: recombinant; tags: N-terminal GST; dsDNA, one strand shown
T3 sequence: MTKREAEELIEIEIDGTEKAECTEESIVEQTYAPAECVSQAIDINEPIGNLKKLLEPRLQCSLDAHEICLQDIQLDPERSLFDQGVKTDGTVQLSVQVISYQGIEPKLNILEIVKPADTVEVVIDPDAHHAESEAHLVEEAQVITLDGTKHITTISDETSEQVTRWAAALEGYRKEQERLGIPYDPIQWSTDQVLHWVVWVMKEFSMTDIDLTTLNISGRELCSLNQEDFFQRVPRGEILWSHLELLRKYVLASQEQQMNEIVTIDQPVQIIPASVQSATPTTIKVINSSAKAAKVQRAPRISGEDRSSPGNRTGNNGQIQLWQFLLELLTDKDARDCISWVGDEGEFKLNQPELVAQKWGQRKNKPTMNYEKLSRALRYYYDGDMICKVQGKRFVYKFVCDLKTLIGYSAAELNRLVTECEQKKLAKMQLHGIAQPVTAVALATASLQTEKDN
Method in brief: as §1

ERG = biological target: T4, ERG (Homo sapiens, UniProt P11308 1-479); conditions: protein: recombinant; tags: N-terminal GST; dsDNA, one strand shown
T4 sequence: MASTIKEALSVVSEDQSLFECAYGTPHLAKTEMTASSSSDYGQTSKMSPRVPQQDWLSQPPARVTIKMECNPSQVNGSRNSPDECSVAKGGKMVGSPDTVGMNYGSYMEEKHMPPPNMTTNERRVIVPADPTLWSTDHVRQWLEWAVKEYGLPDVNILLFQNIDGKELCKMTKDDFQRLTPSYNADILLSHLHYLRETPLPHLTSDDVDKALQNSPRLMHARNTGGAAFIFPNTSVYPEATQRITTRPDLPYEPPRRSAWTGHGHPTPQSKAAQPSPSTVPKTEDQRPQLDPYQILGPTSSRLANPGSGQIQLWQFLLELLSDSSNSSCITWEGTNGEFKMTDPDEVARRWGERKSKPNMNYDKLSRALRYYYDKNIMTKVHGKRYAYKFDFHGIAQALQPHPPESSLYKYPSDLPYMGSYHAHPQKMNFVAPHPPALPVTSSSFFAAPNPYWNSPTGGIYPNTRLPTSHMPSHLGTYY
Method in brief: as §1

ELF1 = ELF1 (Homo sapiens, UniProt P32519 1-619); conditions: protein: recombinant; tags: N-terminal GST; dsDNA, one strand shown
ELF1, sequence (P32519 whole entry): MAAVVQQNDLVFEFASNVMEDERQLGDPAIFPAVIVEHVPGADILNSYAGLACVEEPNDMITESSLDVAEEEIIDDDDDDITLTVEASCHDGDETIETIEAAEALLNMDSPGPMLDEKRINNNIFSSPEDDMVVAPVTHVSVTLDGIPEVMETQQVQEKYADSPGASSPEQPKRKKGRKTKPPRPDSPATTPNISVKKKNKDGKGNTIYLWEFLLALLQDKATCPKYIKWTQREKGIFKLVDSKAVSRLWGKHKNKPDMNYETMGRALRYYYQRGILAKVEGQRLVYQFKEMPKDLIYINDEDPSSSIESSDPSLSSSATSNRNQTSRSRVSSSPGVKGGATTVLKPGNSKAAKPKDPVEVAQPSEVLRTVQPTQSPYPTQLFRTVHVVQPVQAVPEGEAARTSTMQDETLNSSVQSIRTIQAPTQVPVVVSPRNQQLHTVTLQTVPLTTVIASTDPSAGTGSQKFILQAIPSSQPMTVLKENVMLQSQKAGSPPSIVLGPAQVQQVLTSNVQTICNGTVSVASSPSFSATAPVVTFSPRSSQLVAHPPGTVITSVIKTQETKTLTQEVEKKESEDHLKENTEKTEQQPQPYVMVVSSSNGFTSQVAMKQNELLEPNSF
Method in brief: as §1

EHF = biological target: T5, EHF (Homo sapiens, UniProt Q9NZC4 1-300); conditions: protein: recombinant; tags: N-terminal GST; dsDNA, one strand shown
T5 sequence: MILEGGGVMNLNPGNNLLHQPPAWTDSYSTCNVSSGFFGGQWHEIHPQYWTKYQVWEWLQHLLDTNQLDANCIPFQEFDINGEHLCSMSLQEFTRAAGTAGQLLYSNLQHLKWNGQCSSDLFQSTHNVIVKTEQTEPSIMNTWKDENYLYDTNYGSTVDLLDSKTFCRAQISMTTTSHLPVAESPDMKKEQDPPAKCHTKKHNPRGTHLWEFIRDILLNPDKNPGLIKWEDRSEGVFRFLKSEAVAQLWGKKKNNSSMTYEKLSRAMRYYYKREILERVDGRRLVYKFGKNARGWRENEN
Method in brief: as §1

SPI1 = SPI1 (Homo sapiens, UniProt P17947 1-270); conditions: protein: recombinant; tags: N-terminal GST; dsDNA, one strand shown
Method in brief: as §1

SPIB = SPIB (Homo sapiens, UniProt Q01892 1-262); conditions: protein: recombinant; tags: N-terminal GST; dsDNA, one strand shown
SPIB, sequence (Q01892 whole entry): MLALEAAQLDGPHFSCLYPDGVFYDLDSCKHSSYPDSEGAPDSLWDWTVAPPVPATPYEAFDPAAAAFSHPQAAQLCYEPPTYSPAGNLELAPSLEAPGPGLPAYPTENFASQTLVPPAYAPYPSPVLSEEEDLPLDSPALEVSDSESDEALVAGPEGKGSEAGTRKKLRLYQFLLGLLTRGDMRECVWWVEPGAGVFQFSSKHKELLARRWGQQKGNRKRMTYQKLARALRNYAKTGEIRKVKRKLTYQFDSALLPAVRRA
Method in brief: as §1

ELK3 = biological target: T6, ELK3 (Homo sapiens, UniProt P41970 1-407); conditions: protein: recombinant; tags: N-terminal GST; dsDNA, one strand shown
T6 sequence: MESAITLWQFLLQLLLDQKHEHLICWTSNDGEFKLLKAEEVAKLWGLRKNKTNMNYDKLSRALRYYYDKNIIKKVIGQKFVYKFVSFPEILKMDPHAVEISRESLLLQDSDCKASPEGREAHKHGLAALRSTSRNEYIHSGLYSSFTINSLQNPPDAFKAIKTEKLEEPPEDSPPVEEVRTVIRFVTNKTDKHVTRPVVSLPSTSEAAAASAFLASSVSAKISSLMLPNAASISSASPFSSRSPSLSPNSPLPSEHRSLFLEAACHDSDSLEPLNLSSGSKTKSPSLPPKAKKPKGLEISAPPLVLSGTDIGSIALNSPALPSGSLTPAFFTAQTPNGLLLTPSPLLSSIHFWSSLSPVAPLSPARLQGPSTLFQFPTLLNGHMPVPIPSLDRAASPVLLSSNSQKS
Method in brief: as §1

FEV = biological target: T7, FEV (Homo sapiens, UniProt Q99581 1-238); conditions: protein: recombinant; tags: N-terminal GST; dsDNA, one strand shown
T7 sequence: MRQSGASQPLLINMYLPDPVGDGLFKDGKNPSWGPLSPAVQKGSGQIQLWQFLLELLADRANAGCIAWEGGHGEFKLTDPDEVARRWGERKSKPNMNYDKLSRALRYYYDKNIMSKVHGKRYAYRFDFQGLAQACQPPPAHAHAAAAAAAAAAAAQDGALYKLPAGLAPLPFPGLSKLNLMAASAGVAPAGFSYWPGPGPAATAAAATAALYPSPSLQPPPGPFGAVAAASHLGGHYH
Method in brief: as §1

ETV5 = ETV5 (Homo sapiens, UniProt P41161 1-510); conditions: protein: recombinant; tags: N-terminal GST; dsDNA, one strand shown
ETV5, sequence (P41161 whole entry): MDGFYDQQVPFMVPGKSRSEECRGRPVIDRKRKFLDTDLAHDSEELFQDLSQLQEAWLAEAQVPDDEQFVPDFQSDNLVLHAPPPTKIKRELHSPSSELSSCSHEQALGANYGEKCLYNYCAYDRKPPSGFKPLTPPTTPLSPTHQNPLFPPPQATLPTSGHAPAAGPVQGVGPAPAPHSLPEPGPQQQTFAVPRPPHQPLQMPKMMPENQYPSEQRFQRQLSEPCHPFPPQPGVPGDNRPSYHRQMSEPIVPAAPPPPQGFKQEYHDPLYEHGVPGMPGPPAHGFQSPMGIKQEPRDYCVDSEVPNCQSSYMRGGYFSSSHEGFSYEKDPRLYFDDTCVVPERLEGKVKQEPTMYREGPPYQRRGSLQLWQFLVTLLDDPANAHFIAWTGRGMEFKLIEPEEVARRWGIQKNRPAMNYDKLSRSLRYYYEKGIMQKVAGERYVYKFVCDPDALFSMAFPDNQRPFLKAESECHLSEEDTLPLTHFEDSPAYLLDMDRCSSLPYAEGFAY
Method in brief: as §1

HSF1 = HSF1 (Homo sapiens, UniProt Q00613 1-529); conditions: protein: recombinant; tags: N-terminal GST; chain copies: 3; dsDNA, one strand shown
HSF1, sequence (Q00613 whole entry): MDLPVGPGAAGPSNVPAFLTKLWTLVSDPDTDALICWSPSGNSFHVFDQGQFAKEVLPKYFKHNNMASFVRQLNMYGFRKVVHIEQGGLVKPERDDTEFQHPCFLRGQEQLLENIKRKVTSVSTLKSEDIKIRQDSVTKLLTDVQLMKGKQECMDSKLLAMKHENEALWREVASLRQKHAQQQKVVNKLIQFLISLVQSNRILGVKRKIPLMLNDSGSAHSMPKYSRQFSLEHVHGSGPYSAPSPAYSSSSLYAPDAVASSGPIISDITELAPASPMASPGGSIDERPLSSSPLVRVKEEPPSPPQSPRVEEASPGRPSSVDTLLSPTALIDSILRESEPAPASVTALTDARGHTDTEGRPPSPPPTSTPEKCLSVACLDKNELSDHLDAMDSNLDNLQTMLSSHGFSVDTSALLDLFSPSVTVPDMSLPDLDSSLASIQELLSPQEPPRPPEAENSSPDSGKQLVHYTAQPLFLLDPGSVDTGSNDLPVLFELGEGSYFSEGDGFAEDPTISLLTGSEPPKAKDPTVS
Method in brief: as §1

SPIC = biological target: T8, SPIC (Homo sapiens, UniProt Q8N5J4 1-248); conditions: protein: recombinant; tags: N-terminal GST; dsDNA, one strand shown
T8 sequence: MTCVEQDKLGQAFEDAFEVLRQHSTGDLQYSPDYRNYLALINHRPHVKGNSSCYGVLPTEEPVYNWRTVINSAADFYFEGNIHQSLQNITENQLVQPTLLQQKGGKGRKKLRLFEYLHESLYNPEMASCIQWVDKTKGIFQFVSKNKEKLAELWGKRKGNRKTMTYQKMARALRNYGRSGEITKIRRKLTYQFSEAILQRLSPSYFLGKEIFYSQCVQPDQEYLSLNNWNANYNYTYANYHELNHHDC
Method in brief: as §1

ELF4 = ELF4 (Homo sapiens, UniProt Q99607 1-663); conditions: protein: recombinant; tags: N-terminal GST; dsDNA, one strand shown
ELF4, sequence (Q99607 whole entry): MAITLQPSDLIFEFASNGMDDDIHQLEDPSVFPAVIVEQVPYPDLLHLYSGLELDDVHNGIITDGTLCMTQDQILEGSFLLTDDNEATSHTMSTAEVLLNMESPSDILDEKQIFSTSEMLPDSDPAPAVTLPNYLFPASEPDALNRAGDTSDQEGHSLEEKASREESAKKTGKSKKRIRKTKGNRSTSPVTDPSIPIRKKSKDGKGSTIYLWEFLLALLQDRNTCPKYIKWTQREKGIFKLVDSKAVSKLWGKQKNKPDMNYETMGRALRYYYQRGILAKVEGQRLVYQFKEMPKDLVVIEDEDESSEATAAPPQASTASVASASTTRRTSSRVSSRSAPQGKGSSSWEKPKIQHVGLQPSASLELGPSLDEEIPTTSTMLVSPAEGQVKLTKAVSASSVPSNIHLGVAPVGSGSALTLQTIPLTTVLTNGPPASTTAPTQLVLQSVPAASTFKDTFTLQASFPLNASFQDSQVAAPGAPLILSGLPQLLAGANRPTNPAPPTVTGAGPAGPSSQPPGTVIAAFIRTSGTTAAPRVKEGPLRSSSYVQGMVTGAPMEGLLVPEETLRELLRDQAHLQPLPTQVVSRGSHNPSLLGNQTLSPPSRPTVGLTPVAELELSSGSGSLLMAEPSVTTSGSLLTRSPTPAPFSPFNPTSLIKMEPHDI
Method in brief: as §1

ELK4 = biological target: T9, ELK4 (Homo sapiens, UniProt P28324-2 1-405); conditions: protein: recombinant; tags: N-terminal GST; dsDNA, one strand shown
T9 sequence: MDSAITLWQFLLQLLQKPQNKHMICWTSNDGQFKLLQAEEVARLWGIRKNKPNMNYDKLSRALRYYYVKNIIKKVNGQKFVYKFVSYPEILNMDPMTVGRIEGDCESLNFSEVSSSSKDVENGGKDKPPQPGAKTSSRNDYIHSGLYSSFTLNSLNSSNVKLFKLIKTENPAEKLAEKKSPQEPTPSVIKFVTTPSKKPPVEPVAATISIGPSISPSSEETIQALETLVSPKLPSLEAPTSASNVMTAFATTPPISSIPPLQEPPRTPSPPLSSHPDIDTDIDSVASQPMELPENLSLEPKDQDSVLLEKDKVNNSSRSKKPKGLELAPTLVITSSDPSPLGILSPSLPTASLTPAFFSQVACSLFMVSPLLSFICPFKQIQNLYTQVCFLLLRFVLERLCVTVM
Method in brief: as §1

ETV2 = biological target: T10, ETV2 (Homo sapiens, UniProt O00321 1-342); conditions: protein: recombinant; tags: N-terminal GST; dsDNA, one strand shown
T10 sequence: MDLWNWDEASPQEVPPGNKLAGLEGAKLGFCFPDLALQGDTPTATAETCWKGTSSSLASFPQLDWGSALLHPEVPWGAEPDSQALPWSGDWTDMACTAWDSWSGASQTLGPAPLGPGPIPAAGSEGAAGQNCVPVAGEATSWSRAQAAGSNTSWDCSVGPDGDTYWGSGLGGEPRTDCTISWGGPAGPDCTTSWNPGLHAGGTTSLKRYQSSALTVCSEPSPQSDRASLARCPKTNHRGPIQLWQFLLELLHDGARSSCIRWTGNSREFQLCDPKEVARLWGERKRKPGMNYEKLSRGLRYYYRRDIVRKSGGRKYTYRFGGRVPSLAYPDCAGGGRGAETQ
Method in brief: as §1

ELF3 = biological target: T11, ELF3 (Homo sapiens, UniProt P78545 1-371); conditions: protein: recombinant; tags: N-terminal GST; dsDNA, one strand shown
T11 sequence: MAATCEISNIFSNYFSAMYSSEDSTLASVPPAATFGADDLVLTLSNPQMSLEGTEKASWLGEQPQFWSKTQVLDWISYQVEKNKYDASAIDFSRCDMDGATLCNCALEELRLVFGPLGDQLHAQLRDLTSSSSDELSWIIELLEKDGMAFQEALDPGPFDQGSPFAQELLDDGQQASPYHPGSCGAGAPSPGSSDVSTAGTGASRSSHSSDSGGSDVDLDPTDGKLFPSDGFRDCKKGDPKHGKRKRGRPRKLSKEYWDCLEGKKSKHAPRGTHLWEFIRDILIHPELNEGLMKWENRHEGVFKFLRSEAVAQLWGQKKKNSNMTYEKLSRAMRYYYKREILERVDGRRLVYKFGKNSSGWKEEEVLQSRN
Method in brief: as §1

CRX = CRX (Homo sapiens, UniProt O43186 1-299); conditions: protein: recombinant; tags: N-terminal GST; dsDNA, one strand shown
CRX, sequence (O43186 whole entry): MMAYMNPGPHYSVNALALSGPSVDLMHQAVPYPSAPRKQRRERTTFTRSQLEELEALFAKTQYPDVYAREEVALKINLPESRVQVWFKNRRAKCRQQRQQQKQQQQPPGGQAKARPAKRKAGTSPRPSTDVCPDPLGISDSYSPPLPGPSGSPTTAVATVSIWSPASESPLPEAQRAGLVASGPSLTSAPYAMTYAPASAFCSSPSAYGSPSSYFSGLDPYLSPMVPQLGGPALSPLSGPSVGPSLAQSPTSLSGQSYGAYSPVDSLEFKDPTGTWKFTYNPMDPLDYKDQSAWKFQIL
Method in brief: as §1

ETV1 = ETV1 (Homo sapiens, UniProt P50549 1-477); conditions: protein: recombinant; tags: N-terminal GST; dsDNA, one strand shown
ETV1, sequence (P50549 whole entry): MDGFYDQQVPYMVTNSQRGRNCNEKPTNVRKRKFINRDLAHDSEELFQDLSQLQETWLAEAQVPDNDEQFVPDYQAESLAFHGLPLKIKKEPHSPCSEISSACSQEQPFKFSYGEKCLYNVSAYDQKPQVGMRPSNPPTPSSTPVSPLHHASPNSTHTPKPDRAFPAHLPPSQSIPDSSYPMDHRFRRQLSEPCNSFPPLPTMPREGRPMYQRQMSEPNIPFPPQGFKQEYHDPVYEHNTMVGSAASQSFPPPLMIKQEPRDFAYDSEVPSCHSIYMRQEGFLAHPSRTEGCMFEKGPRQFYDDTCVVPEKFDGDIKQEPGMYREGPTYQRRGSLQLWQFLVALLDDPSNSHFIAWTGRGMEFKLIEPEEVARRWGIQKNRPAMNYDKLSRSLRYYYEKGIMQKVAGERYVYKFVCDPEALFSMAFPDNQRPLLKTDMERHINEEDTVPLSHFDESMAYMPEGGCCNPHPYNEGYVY
Method in brief: as §1

With ATATGG the binding signal (FLI1) was 1.13 fold enrichment (6-mer frequency, TF over GST control), the binding signal (ELK1) was 1.31 fold enrichment (6-mer frequency, TF over GST control) and the binding signal (GABPA) was 1.28 fold enrichment (6-mer frequency, TF over GST control). For the same sequence, the binding signal (ERG) was 1.36 fold enrichment (6-mer frequency, TF over GST control), the binding signal (ELF1) was 1.26 fold enrichment (6-mer frequency, TF over GST control) and the binding signal (EHF) was 1.27 fold enrichment (6-mer frequency, TF over GST control). For the same sequence, the binding signal (SPI1) was 1.17 fold enrichment (6-mer frequency, TF over GST control), the binding signal (SPIB) was 1.24 fold enrichment (6-mer frequency, TF over GST control) and the binding signal (ELK3) was 1.25 fold enrichment (6-mer frequency, TF over GST control). For the same sequence, the binding signal (FEV) was 1.25 fold enrichment (6-mer frequency, TF over GST control), the binding signal (ETV5) was 1.3 fold enrichment (6-mer frequency, TF over GST control) and the binding signal (HSF1) was 1.17 fold enrichment (6-mer frequency, TF over GST control). For the same sequence, the binding signal (SPIC) was 1.41 fold enrichment (6-mer frequency, TF over GST control), the binding signal (ELF4) was 1.35 fold enrichment (6-mer frequency, TF over GST control) and the binding signal (ELK4) was 1.36 fold enrichment (6-mer frequency, TF over GST control). For the same sequence, the binding signal (ETV2) was 1.13 fold enrichment (6-mer frequency, TF over GST control), the binding signal (ELF3) was 1.36 fold enrichment (6-mer frequency, TF over GST control) and the binding signal (CRX) was 1.19 fold enrichment (6-mer frequency, TF over GST control). The binding signal (ETV1) was 1.17 fold enrichment (6-mer frequency, TF over GST control).

— article PMC7862700, “An all-to-all approach to the identification of sequence-specific readers for epigenetic DNA modifications on cytosine”
